# KB-3-1 cytotox = KB-3-1 parental cell cytotoxicity. KB-3-1 viability, CellTiter-Glo ATP luminescence, 72 h. Potency, µM (titrated, usually from 46.1 µM), actives largely listed as cytotoxic. 400,000 compounds, 1.4% hits; further: on the % scale 0 is the no-effect control and ±100 the full control effect; nearly all actives have a fitted effect of over 60% in size
#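 Using CellTiter-Glo luminescence, growth of non-resistant KB-3-1 adenocarcinoma cells is assessed 72 h after pin-tool compound addition at 37 °C. Normalized responses across the concentration series yield fitted curves.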
# MCF10A rerep = DNA re-replication induction in MCF 10a cells; Potency, µM (top dose mostly 46.1 µM), without a hit: at the highest dose activity, positive = re-replication, most hits filed as activators; 350,000 compounds, 2.9% hits; MCF 10A DNA re-replication, Hoechst nuclear intensity, 48 h; further: % of control where 0% means no effect; nearly all actives have a fitted effect of over 50% in size
# HT1080 IDH1KD tx = kills HT-1080 cells with IDH1 knockdown; HT-1080 IDH1 knockdown viability, ATP luminescence, 48 h; Potency, µM (highest dose often 46.1 µM), for the others: at the top dose activity, negative = toxicity, usual class: cytotoxic; 360,000 compounds, 2% hits; AID 686971;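 further: 0% = DMSO wells and -100% = cell-free medium wells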
#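 % activity derives from luminescence (CellTiter-Glo), normalised to DMSO and no-cell wells. HT-1080-IDH1KD cells, 750/well, had 48 h compound exposure at 37 °C.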
# HT1080NT lethal = kills 2HG-producing HT-1080-NT fibrosarcoma cells; HT-1080-NT fibrosarcoma viability, CellTiter-Glo ATP luminescence, 48 h; 360,000 compounds, 1.6% hits; Potency, µM (highest dose often 46.1 µM), for inactives: at the highest dose activity, negative = less viability, usual class: cytotoxic;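 further: NT is the 2HG producing partner of a matched IDH1 knockdown line; 0% = DMSO-treated cells and -100% = media-only wells without cells; nearly all actives have a fitted effect of over 55% in size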
#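 HT-1080-NT fibrosarcoma cells (2HG-overproducing), 750 cells/well in RPMI with 5% FBS, dosed after 2 h and incubated 48 h at 37C. CellTiter-Glo luminescence normalized to DMSO and no-cell wells; concentration-response curves fitted and classed.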
# KB-V1 MDR tox = kills drug-selected multidrug resistant KB-V1 cells; KB-V1 MDR cells viability, CellTiter-Glo, 72 h; Potency, µM (top dose mostly 46.1 µM), usual class: cytotoxic; 400,000 compounds, 3.4% hits; AID 1347076; further: on the % scale 0 is the no-effect control and ±100 the full control effect; nearly all actives have a fitted effect of over 60% in size
#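 Cytotoxicity via CellTiter-Glo luminescence after 72 h compound exposure at 37 degrees C. Cells: drug-selected KB-V1 line, DMEM phenol-red free plus 10% FBS. Compounds tested at multiple concentrations; normalized data fitted to concentration-effect curves.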
# SW480 rerep = DNA re-replication induction in SW480 cells. SW480 DNA re-replication, Hoechst DNA content imaging, 48 h. Potency, µM (top dose mostly 46.1 µM), without a hit: at the top dose re-replication activation, hits mostly activators. AID 624297. 340,000 compounds, 1.8% hits; further: % of control where 0% means no effect; nearly all actives have a fitted effect of over 55% in size
#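 First, 250 cells per well were seeded. Next, compound or vehicle (23 nL) was pinned in, plates sat 48 hr at 37 C. Finally Hoechst was added for 40 min before fluorescence scanning.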
# * = called active by the depositor; i = inactive; u = inconclusive; x = no result shown. Sampled rows, rich in hits. Any-hit rate of the full collection: about 8%. The call rests on the fitted dose curve; in most records, active means well fitted curve in the direction sought with a large enough effect; inconclusive means small, poorly fitted or top-dose-only effect, or another doubt; inactive means no such curve, though single readings can be large; an effect the other way counts as inactive or inconclusive. Potency means the concentration at half of the fitted maximal effect.
SMILES,KB-3-1 cytotox,MCF10A rerep,HT1080 IDH1KD tx,HT1080NT lethal,KB-V1 MDR tox,SW480 rerep
CCCn1nc(NC(=O)C2CCCO2)c2cc3cccc(C)c3nc21 (configuration not stated),i,u,-3.1%,-3.1%,i,2.06µM*
Cc1ccc(N2C(=O)c3cccc4c(N)ccc(c34)C2=O)c2cccnc12,u,u,0.0073µM*,0.0206µM*,0.581µM*,u
COc1cccc(NS(=O)(=O)c2ccc3c(c2)[C@H]2C=CC[C@H]2[C@@H](c2ccccc2Cl)N3)c1,u,x,x,x,i,x
COc1ccc(-c2cc(-c3nnc(COC(=O)C4CC4)o3)c3ccccc3n2)cc1OC,u,u,1.4%,-10.4%,u,20.6µM*
Cc1ccc2cc(C#N)c(SCc3nnc(-c4ccccc4[N+](=O)[O-])o3)nc2c1,9.2µM*,1.5%,20.1%,19.2%,13µM*,14.5%
CC(=O)Oc1ccc2c(c1)CCC1C2CCC2(C)C(OC(C)=O)CCC12 (configuration not stated),u,u,0.1%,-0.5%,10.3µM*,-0.5%
CN(CC(=O)Nc1ccc(C#N)cc1)Cc1ccc(Cl)cc1,i,u,u,u,u,-4.1%
COc1cccc(-c2ccc(C#N)c(OC(=O)c3c(Cl)cccc3Cl)n2)c1,i,25.0%,-28.1%,-10.9%,16.4µM*,-68.5%
CCOC(=O)CN1C(=O)N[C@H](c2ccc(Br)cc2)C(C(C)=O)=C1C,i,6.51µM*,2.1%,10.5%,i,u
COc1ccc(Cn2c(C(=O)O)c(CNCc3cccs3)c3ccc(C)cc32)cc1,u,x,x,x,i,x
C=CCN1N=C(/C=C/c2ccc(OC)cc2)CCC1=O,i,1.1%,14.1%,19.1%,u,2.6%
CCOCCCNC(=O)C(c1ccc(C)cc1)N(Cc1cccs1)C(=O)c1ccc(NC(C)=O)cc1 (configuration not stated),i,x,x,x,i,x
CN1C(=O)/C(=C2\SC(N3CCCCCC3)=NC2=O)c2ccccc21,u,23.4%,8.3%,u,2.06µM*,-1.9%
CC1CCCCC1n1c(=S)[nH]c2ccccc2c1=O (configuration not stated),i,u,11.2µM*,12.6µM*,i,u
CCOc1ccc(-c2nnc3sc(COc4ccc(Cl)cc4)nn23)cc1,i,14.1%,12.8%,16.9%,i,0.5%
COC(=O)CCn1c(C)cc(C(=O)COc2ccccc2C(N)=O)c1C,i,2.6%,u,-18.1%,u,-7.3%
COc1ccc(NC(=O)C2CCCN(S(=O)(=O)c3cccnc3)C2)cc1OC (configuration not stated),i,3.5%,8.3%,3.1%,i,0.7%
N#Cc1ccc(C=NN2CCCCCC2)cc1,i,2.3%,-1.2%,-0.9%,i,-1.0%
Cc1ccc(C)c(NC(=O)CN(C)C(=O)c2cccc(S(=O)(=O)N3CCN(Cc4ccccc4)CC3)c2)c1,u,14.5%,u,20.6µM*,u,2.2%
CCOC(=O)Nc1ccc2c3c(cccc13)-c1ccccc1-2,u,u,u,u,u,6.51µM*
O=C(COc1cccnc1[N+](=O)[O-])N1CCc2ccccc21,i,-3.1%,19.7%,3.5%,i,0.8%
CCCNC(=O)NC(=O)CSc1nc2ccccc2n1CC(C)C,i,-3.3%,4.0%,1.0%,u,-2.2%
O=C1C2CC=C(Cl)CC2C(=O)N1c1ncn[nH]1 (configuration not stated),i,-7.6%,13.0%,6.5%,i,-3.9%
Cc1sc2nc(C3CC3)nc(SCC(=O)N3CCc4ccccc4C3)c2c1C,i,u,-5.6%,-0.7%,5.8µM*,2.8%
CCCN(CC(=O)Nc1cc(Cl)cc(Cl)c1)CC(=O)Nc1ccc(F)c(F)c1F,i,u,u,u,23.1µM*,u
SMILES,KB-3-1 cytotox,MCF10A rerep,HT1080 IDH1KD tx,HT1080NT lethal,KB-V1 MDR tox,SW480 rerep
COc1ccc(-c2cc(=Nc3ccc(C(=O)O)cc3)c3cc(C)ccc3o2)cc1,i,13.2%,-29.3%,-5.2%,i,-4.9%
Cc1ccc(S(=O)(=O)Nc2ccc(OCC(=O)N3CCOCC3)cc2)c(C)c1NS(C)(=O)=O,u,u,-0.1%,0.9%,i,-29.9%
Cc1ccc(N(CC(O)CON=C2c3ccccc3-c3ccccc32)S(C)(=O)=O)cc1 (configuration not stated),i,5.0%,u,u,23.1µM*,13.6%
O=C(NNC(=O)c1cc2cc(Br)ccc2oc1=O)c1ccc(O)cc1O,i,u,1.84µM*,u,u,10.6%
C[n+]1cc(-c2ccccc2)n2c1CCCCC2,u,12.8%,4.3%,-2.6%,i,0.0%
C[C@]12CC[C@@H]3c4ccc(O)cc4CC[C@H]3[C@@H]1C[C@@H](O)[C@@H]2O,i,u,-12.8%,7.0%,u,11.6%
COc1ccc(NC(=S)N(C)CC2COc3ccccc3O2)cc1 (configuration not stated),i,0.651µM*,5.4%,5.9%,u,-20.1%
O=C(Cn1ccc(C(F)(F)F)n1)N=Nc1c(O)[nH]c2ccccc12,i,-0.4%,-8.0%,-20.8%,i,2.2%
CCCCNC(=O)c1cccc(NC(=O)c2nsc3ccccc23)c1,i,x,x,x,i,x
O=C(CN1CCN(c2ccccc2Cl)CC1)NC1CCCc2ccccc21 (configuration not stated),u,11.6%,-0.2%,-0.3%,9.2µM*,u
CCN(CC)c1cc(C)c2cc(NC(=O)c3ccc(F)cc3Cl)ccc2n1,u,x,x,x,i,x
Cc1c(Cl)cccc1NC(=O)Nc1cccnc1,i,6.0%,-1.4%,0.5%,i,-2.6%
CC1(C(=O)O)CCCN1C(=O)c1cccc(F)c1 (configuration not stated),i,x,25.6%,11.5%,i,x
CCCC(=O)N(Cc1cc(=O)[nH]c2ccccc12)c1cccc(C)c1,i,-0.6%,-13.8%,-5.9%,i,8.6%
Cc1ccccc1CSCC(=O)NC1CCCC1,i,-0.7%,23.1%,15.5%,i,-7.0%
N=c1oc2c3c4c(cc2cc1C(=O)Nc1ccccc1)CCCN4CCC3,i,4.11µM*,-15.8%,-2.5%,i,1.41µM*
COc1ccc(-c2cc(C(=O)Nc3c(C)n(C)n(-c4ccccc4)c3=O)no2)cc1,i,8.6%,17.8%,2.1%,i,-67.9%
